Screening results from PubChem.
Only some compounds are listed: those with a hit (about 0.47% of all), similar ones and a draw of the others.
UDG counter – counter-screen for AID inhibitors: uracil-DNA glycosylase inhibition. Potency, µM (titrated, usually from 115 µM), hits mostly inhibitors. FRET deamination/UDG coupled assay, UDG read, 4 h. 0.14% of 91,000 active. AID 1347430; also: nearly all actives have a fitted effect of over 65% in size
AID inhibitor – activation induced cytidine deaminase inhibition; AID deamination FRET fluorescence, UDG-coupled, 4 h; Q9GZX7; Potency, µM (doses to about 115 µM), usual class: inhibitors; AID 1347428; 0.32% of 91,000 active; also: nearly all actives have a fitted effect of over 25% in size
Target sequence (Q9GZX7 whole entry, looked up): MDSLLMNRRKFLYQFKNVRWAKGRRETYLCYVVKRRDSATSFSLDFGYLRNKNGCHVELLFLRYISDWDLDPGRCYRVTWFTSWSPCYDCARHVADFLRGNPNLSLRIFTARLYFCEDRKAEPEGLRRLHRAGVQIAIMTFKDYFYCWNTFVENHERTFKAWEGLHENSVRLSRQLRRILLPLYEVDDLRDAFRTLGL
Each line names hits and unclear results; the compound was inactive in the other large screens. Calls follow the shape of the dose curve; as a rule, active = well fitted curve in the direction sought with a large enough effect; inconclusive = small, poorly fitted or top-dose-only effect, or another doubt; inactive = no such curve, though single readings can be large; an effect the other way counts as inactive or inconclusive.

O=C(/C(=C\c1ccccc1Cl)c1nc2ccccc2o1)c1ccccc1	none
COc1ccc(N(C(=O)c2cccc(C)c2)S(=O)(=O)c2ccc(Cl)cc2)cc1	UDG counter inconclusive
COc1cccc(CNC(=O)c2oc3c(c2C)-c2nn(Cc4cccc(Cl)c4)cc2CC3)c1OC	AID inhibitor 79µM
O=C(O)c1ccc(CNCCc2c[nH]c3ccccc23)cc1	none
Cc1nc(-c2ccc(F)cc2)sc1CCNC(=O)c1ccc(C(C)(C)C)cc1	AID inhibitor 16µM
CCC(=O)NNC(=S)NC1CCCCC1	none
CCOC(=O)c1cccc(NC(=O)c2oc3c(c2C)-c2nn(CC)cc2CC3)c1	UDG counter inconclusive, AID inhibitor 40µM
Clc1cccc(CSc2nc3ncccc3o2)c1	none
CCCCOc1ccc(C(=O)N(Cc2ccc(C(C)C)cc2)C2CCS(=O)(=O)C2)cc1 (centres undefined)	AID inhibitor 25µM
O=C1CCCC2=C1C(c1ccc(C(F)(F)F)cc1)C1=C(N2)c2ccccc2C1=O (centres undefined)	none
COc1ccc(CNC(=O)c2cnc3sc(N4CCCC4)nn3c2=O)cc1OC	none
COc1cc(C(c2c(C)[nH][nH]c2=O)c2c(C)[nH][nH]c2=O)ccc1OC(=O)c1cccc(C)c1	AID inhibitor 22µM
CCOc1ccc(NC(=O)c2ccccc2C)c2cccnc12	none
NNc1ccc(S(=O)(=O)Nc2ccc(Cl)cc2)cc1[N+](=O)[O-]	none
O=C1c2ccccc2C(=O)c2c(NCCc3ccc(O)cc3)ccc(NCCc3ccc(O)cc3)c21	AID inhibitor inconclusive
CN(CC(=O)NC1CCCCNC1=O)Cc1c(F)cccc1Cl (centres undefined)	none
N#C/C(=C\c1ccc(-c2ccc(C(=O)O)cc2)o1)c1nc2ccccc2[nH]1	none
Cc1cccc(OCCCSc2nc(-c3ccc(C(C)(C)C)cc3)nc3cc(=O)[nH]n23)c1C	AID inhibitor inconclusive
CNC(=O)CN(C)C(=O)c1cccc(C(F)(F)F)c1	none
O=S(=O)(NCc1ccc(N2CCOCC2)nc1)c1ccc(F)cc1	none
CCc1ccc(OCCCSc2nc(-c3ccc(C(C)(C)C)cc3)nc3cc(=O)[nH]n23)cc1	AID inhibitor 79µM
Cc1ccc(-c2noc(CSc3nnc(C)n3-c3ccc(F)cc3)n2)cc1	UDG counter inconclusive
NC(=O)C1CCN(Cc2nc(N)c3ccccc3n2)CC1	none
Cc1ccc(CSC2=Nc3ccccc3C3=NC(CCC(=O)NCc4cccs4)C(=O)N23)cc1 (centres undefined)	AID inhibitor 89µM
O=C(CC12CC3CC(CC(C3)C1)C2)Nc1ccc(-c2nc3ncccc3o2)cc1	none
CC1CCN(c2nc3c(S(=O)(=O)c4ccccc4)nnn3c3ccc(Cl)cc23)CC1	AID inhibitor inconclusive
COc1ccc(CN(C(=O)c2ccc(C#N)cc2)C2CC2)cc1	none
N#C/C(=C\c1ccc(-c2ccc(Cl)c(C(=O)O)c2)o1)c1nc2ccccc2[nH]1	AID inhibitor 28µM
COc1ccccc1C(=O)Nc1ccc(C(=O)OCc2cc(=O)n3nc(C)sc3n2)cc1	AID inhibitor 28µM
Cc1noc2ncnc(NCCc3ccccc3)c12	AID inhibitor inconclusive
Cc1ccc(C)c(N2CCN(C(=O)c3cc4ccc5cccnc5c4[nH]3)CC2)c1	AID inhibitor inconclusive
CCN(CC)c1cc(C)c2cc(NC(=O)c3cccc(OC)c3)ccc2n1	AID inhibitor 79µM
O=C(CC1N=C2c3ccccc3N=C(SCc3ccccc3Cl)N2C1=O)NC1CCCCC1 (centres undefined)	UDG counter 89µM
Cc1[nH]c2ccccc2c1C(c1ccncc1)c1c(C)[nH]c2ccccc12	none
CC(C)(CNC(=O)c1cc(-c2ccccc2)no1)N1CCOCC1	none
COc1cc(/C=C(/C#N)C(=O)Nc2ccccc2C(F)(F)F)ccc1OCc1ccc(F)cc1	none
COc1ccc2c(c1)Cc1sc(NC(=O)c3cccc(Cl)c3)nc1-2	none
O=C(CCS(=O)(=O)c1nc(-c2cccs2)cc(C(F)(F)F)n1)Nc1ccc(OC(F)(F)F)cc1	AID inhibitor 10µM
Cc1ccc(CNC(=O)c2cccc(-c3cnc4ccccc4c3)c2)cc1	UDG counter inconclusive
CC(Sc1n[nH]c(-c2cccs2)n1)C(=O)Nc1cc(C(F)(F)F)ccc1Cl (centres undefined)	none
N#Cc1ccc(COC(=O)c2ccc[nH]2)cc1	none
N#Cc1cccc(S(=O)(=O)NCC(=O)O)c1	none
Cc1cccc(Nc2ccccc2C(=O)NCc2cccs2)c1C	none
CCCN(CCC)CC(O)Cn1cc(/C=C/C(=O)c2ccc(C)cc2)c2ccccc21 (centres undefined)	AID inhibitor 35µM
O=C(/C=C/c1ccco1)Oc1ccc(Sc2ccc(OC(=O)/C=C/c3ccco3)cc2)cc1	none
COc1ccccc1Cc1nc2ccccc2nc1SCC(=O)N1CCc2ccccc21	none
Cc1ccc(CSC2=Nc3ccccc3C3=NC(CC(=O)NC4CCCCC4)C(=O)N23)c(C)c1 (centres undefined)	none
CC(CNC(=O)CC(c1ccccc1)c1ccccc1)OC12CC3CC(CC(C3)C1)C2 (centres undefined)	AID inhibitor inconclusive
CCc1ccc(C(=O)NCC(O)c2ccccc2)cc1 (centres undefined)	none
Cc1ccc(C)c(Nc2nn3c(=O)c4ccc(C(=O)NCc5cccs5)cc4nc3s2)c1	AID inhibitor 40µM
Clc1cccc(CSc2cccc3cccnc23)c1	AID inhibitor 25µM
Cc1ccc(-c2noc(CSc3nnc(C4CC4)n3-c3ccccc3)n2)cc1	UDG counter 89µM
CC(C)Oc1ccc(CNC(=O)C2CCCCN2S(=O)(=O)c2ccc(F)cc2)cc1 (centres undefined)	UDG counter 89µM, AID inhibitor inconclusive
Cc1ccc(NC(=O)/C(C#N)=C/c2ccc(-c3ccc(Cl)c(C(=O)O)c3)o2)cc1C	UDG counter inconclusive, AID inhibitor 79µM
Cc1nc(-c2ccc(F)cc2)sc1CCNC(=O)c1ccccc1	none
COC(=O)c1cc(OC(=O)Cc2ccc(Cl)cc2)cc(C(=O)OC)c1	none
COc1ccccc1Cn1cc(C(=O)c2ccc(Cl)cc2)c(=O)c2ccccc21	none
Cc1ccc(S(=O)(=O)CC(=O)c2ccc(Cl)c(Cl)c2)cc1	none
COc1cc(/C=C(\C#N)C(=O)Nc2nnc(C(F)(F)F)s2)ccc1OCc1ccc(C(F)(F)F)cc1C(F)(F)F	AID inhibitor 50µM
CC(C)c1noc(CN2CCC(NC(=O)c3cnn(C)c3)CC2)n1	none
Cc1ccc(CSC2=Nc3ccccc3C3=NC(CCC(=O)NCc4cccs4)C(=O)N23)c(C)c1 (centres undefined)	none
COC(=O)C1=C(C)NC(=O)NC1c1cn(-c2ccccc2)nc1-c1ccc(OC)c(Cl)c1 (centres undefined)	none
CCc1ccccc1N(C)C(=O)c1nn(C)c2c1CSc1ccccc1-2	AID inhibitor inconclusive
COc1cc(C(c2c(C)[nH][nH]c2=O)c2c(C)[nH][nH]c2=O)ccc1OC(=O)c1ccccc1OC	AID inhibitor inconclusive
COc1ccc(-c2nc(SCc3cc(=O)c4cccc(Cl)c4[nH]3)n[nH]2)cc1	none
C=C(C)C1CCC2(COC(=O)CCC(=O)O)CC[C@]3(C)C(CCC4[C@@]5(C)CCC(OC(=O)CCC(=O)O)C(C)(C)C5CC[C@]43C)C12 (some centres undefined)	AID inhibitor 28µM
Cn1cnc2c1c(=O)n(CC(=O)Nc1ccccc1C(=O)N1CCCCC1)c(=O)n2C	none
CC(C)C(=O)NNC(=O)c1ccc2c(c1)NC(=O)CS2	none
CCc1ccc(-n2c(SCc3nc(-c4cc(OC)ccc4OC)no3)nnc2-c2ccccc2)cc1	AID inhibitor inconclusive
